Source: the supplement of paper PMC8728848
This excerpt belongs to a sample that is enriched for the strongest signals.

Experiments:
Assay in all cases: glycan array binding signal (z-score within array); higher = stronger binding
Conditions in all cases: glycan notation: IUPAC condensed, linker removed
[1] = biological target: Fuc(a1-2)Gal
Method in brief: (§1)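 Glycan array binding is given as a within-array Z-score, which can be read as non-binding when negative. The arrays, 3228 of them, came from the Consortium for Functional Glycomics database and were retained only where the protein sequence was available. Z-scores were averaged across arrays of the same protein sequence at different concentrations or buffers and across linkers.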

[2] = biological target: Fuc(a1-2)Gal(b1-3)GlcNAc(b1-2)Man(a1-3)[Fuc(a1-2)Gal(b1-3)GlcNAc(b1-2)Man(a1-6)]Man(b1-4)GlcNAc(b1-4)GlcNAc
Method in brief: as §1

[3] = biological target: Fuc(a1-2)Gal(b1-3)[Fuc(a1-4)]GlcNAc(b1-3)[Gal(b1-4)GlcNAc(b1-6)]Gal(b1-4)Glc
Method in brief: as §1

[4] = biological target: Fuc(a1-2)Gal(b1-4)GlcNAc(b1-3)Gal(b1-4)GlcNAc(b1-2)Man(a1-3)[Fuc(a1-2)Gal(b1-4)GlcNAc(b1-3)Gal(b1-4)GlcNAc(b1-2)Man(a1-6)]Man(b1-4)GlcNAc(b1-4)GlcNAc
Method in brief: as §1

[5] = biological target: Fuc(a1-2)Gal6S(b1-4)Glc
Method in brief: as §1

[6] = biological target: Fuc(a1-2)[GalNAc(a1-3)]Gal(b1-4)GlcNAc(b1-3)Gal(b1-4)GlcNAc(b1-3)Gal(b1-4)GlcNAc
Method in brief: as §1

[7] = biological target: Fuc(a1-3)[Gal(b1-4)]GlcNAc
Method in brief: as §1

[8] = biological target: Fuc(a1-3)[Gal(b1-4)]GlcNAc(b1-2)Man(a1-3)[Fuc(a1-3)[Gal(b1-4)]GlcNAc(b1-2)Man(a1-6)]Man(b1-4)GlcNAc(b1-4)[Fuc(a1-6)]GlcNAc
Method in brief: as §1

[9] = biological target: Fuc(a1-4)GlcNAc
Method in brief: as §1

[10] = biological target: Gal(a1-3)Gal(b1-4)GlcNAc(b1-2)Man
Method in brief: as §1

[11] = biological target: Gal(a1-3)Gal(b1-4)[Fuc(a1-3)]GlcNAc(b1-2)Man(a1-3)[Gal(a1-3)Gal(b1-4)[Fuc(a1-3)]GlcNAc(b1-2)Man(a1-6)]Man(b1-4)GlcNAc(b1-4)GlcNAc
Method in brief: as §1

[12] = biological target: Gal(b1-3)GlcNAc(b1-3)Gal(b1-4)GlcNAc(b1-3)Gal(b1-4)GlcNAc(b1-2)[Gal(b1-3)GlcNAc(b1-3)Gal(b1-4)GlcNAc(b1-3)Gal(b1-4)GlcNAc(b1-6)]Man(a1-6)[Gal(b1-3)GlcNAc(b1-3)Gal(b1-4)GlcNAc(b1-3)Gal(b1-4)GlcNAc(b1-2)Man(a1-3)]Man(b1-4)GlcNAc(b1-4)[Fuc(a1-6)]GlcNAc
Method in brief: as §1

[13] = biological target: Gal(b1-4)GlcNAc(b1-3)Gal(b1-4)GlcNAc(b1-2)Man(a1-3)[Gal(b1-4)GlcNAc(b1-3)Gal(b1-4)GlcNAc(b1-2)Man(a1-6)]Man(b1-4)GlcNAc(b1-4)GlcNAc
Method in brief: as §1

[14] = biological target: Gal(b1-4)GlcNAc(b1-3)Gal(b1-4)GlcNAc(b1-3)Gal(b1-4)GlcNAc(b1-2)Man(a1-3)[Gal(b1-4)GlcNAc(b1-3)Gal(b1-4)GlcNAc(b1-3)Gal(b1-4)GlcNAc(b1-2)Man(a1-6)]Man(b1-4)GlcNAc(b1-4)GlcNAc
Method in brief: as §1

[15] = biological target: Gal(b1-4)GlcNAc(b1-3)Gal(b1-4)GlcNAc(b1-3)Gal(b1-4)GlcNAc(b1-3)Gal(b1-4)GlcNAc(b1-3)Gal(b1-4)GlcNAc(b1-2)Man(a1-3)[Gal(b1-4)GlcNAc(b1-3)Gal(b1-4)GlcNAc(b1-3)Gal(b1-4)GlcNAc(b1-3)Gal(b1-4)GlcNAc(b1-3)Gal(b1-4)GlcNAc(b1-2)Man(a1-6)]Man(b1-4)GlcNAc(b1-4)GlcNAc
Method in brief: as §1

[16] = biological target: Gal(b1-4)GlcNAc(b1-3)Gal(b1-4)GlcNAc(b1-3)Gal(b1-4)GlcNAc(b1-3)Gal(b1-4)GlcNAc(b1-3)Gal(b1-4)GlcNAc(b1-2)Man(a1-3)[Gal(b1-4)GlcNAc(b1-3)Gal(b1-4)GlcNAc(b1-3)Gal(b1-4)GlcNAc(b1-3)Gal(b1-4)GlcNAc(b1-3)Gal(b1-4)GlcNAc(b1-2)Man(a1-6)]Man(b1-4)GlcNAc(b1-4)[Fuc(a1-6)]GlcNAc
Method in brief: as §1

[17] = biological target: Gal(b1-4)GlcNAc(b1-3)Gal(b1-4)GlcNAc(b1-3)Gal(b1-4)GlcNAc(b1-3)Gal(b1-4)GlcNAc(b1-3)Gal(b1-4)GlcNAc(b1-2)[Gal(b1-4)GlcNAc(b1-3)Gal(b1-4)GlcNAc(b1-3)Gal(b1-4)GlcNAc(b1-3)Gal(b1-4)GlcNAc(b1-3)Gal(b1-4)GlcNAc(b1-6)]Man(a1-6)[Gal(b1-4)GlcNAc(b1-3)Gal(b1-4)GlcNAc(b1-3)Gal(b1-4)GlcNAc(b1-3)Gal(b1-4)GlcNAc(b1-3)Gal(b1-4)GlcNAc(b1-2)Man(a1-3)]Man(b1-4)GlcNAc(b1-4)[Fuc(a1-6)]GlcNAc
Method in brief: as §1

[18] = biological target: Gal(b1-4)GlcNAc(b1-3)Gal(b1-4)GlcNAc(b1-3)Gal(b1-4)GlcNAc(b1-3)Gal(b1-4)GlcNAc(b1-3)Gal(b1-4)GlcNAc(b1-3)Gal(b1-4)GlcNAc(b1-2)Man(a1-3)[Gal(b1-4)GlcNAc(b1-3)Gal(b1-4)GlcNAc(b1-3)Gal(b1-4)GlcNAc(b1-3)Gal(b1-4)GlcNAc(b1-3)Gal(b1-4)GlcNAc(b1-3)Gal(b1-4)GlcNAc(b1-2)Man(a1-6)]Man(b1-4)GlcNAc(b1-4)GlcNAc
Method in brief: as §1

[19] = biological target: Gal(b1-4)GlcNAc(b1-6)GalNAc
Method in brief: as §1

[20] = biological target: Gal3S(b1-4)Glc
Method in brief: as §1

[21] = biological target: Gal3S(b1-4)Glc6S
Method in brief: as §1

[22] = biological target: Gal3S(b1-4)[Fuc(a1-3)]Glc6S
Method in brief: as §1

[23] = biological target: Gal6S(b1-4)GlcNAc6S
Method in brief: as §1

[24] = biological target: GalNAc3S(b1-4)[Fuc(a1-3)]GlcNAc
Method in brief: as §1

[25] = biological target: GlcNAc(a1-4)Gal(b1-3)GlcNAc
Method in brief: as §1

B1: SP15308C-bot-338-23-338 (Bacteroides ovatus) (protein)
chain: DEWTDEQFKQLISFKTQPGGWGVTDVHVRYANSAKYTYNLPVLVSGSTDNTDDRLVSFSLRDDTLDILNFEKFGNRPELYFRELPQKYYSFPKELTIPAGQSHALLPIEFSLDGLDDSQKWALPLKVCEDANGTYAVNPRKYYRTAVLRPILFNEFSGRFSGSSLLGTMAGESDIKFSSTEIKLNVVTDSIVFFYAGQRTEDYEDRINYKVFLQFTGDKVDSKKDLYKMKIWAENEKLKFNSYSTPTYKVSSEMDATKTYLKHTYIVISDIDFDFVDYTSVPNYEIEYNMKGGLSVSRDLDTRKPDEDQGSDSKWW
glycan array binding signal (z-score) [1]: -0.164
glycan array binding signal (z-score) [2]: 2.27
glycan array binding signal (z-score) [3]: -0.476
glycan array binding signal (z-score) [4]: 0.228
glycan array binding signal (z-score) [5]: 0.374
glycan array binding signal (z-score) [6]: -0.548
glycan array binding signal (z-score) [7]: -0.26
glycan array binding signal (z-score) [8]: 2.11
glycan array binding signal (z-score) [9]: 2.58
glycan array binding signal (z-score) [10]: -0.133
glycan array binding signal (z-score) [11]: 1.61
glycan array binding signal (z-score) [12]: 3.59
glycan array binding signal (z-score) [13]: 1.12
glycan array binding signal (z-score) [14]: 4.37
glycan array binding signal (z-score) [15]: 2.06
glycan array binding signal (z-score) [16]: 2.46
glycan array binding signal (z-score) [17]: 6.22
glycan array binding signal (z-score) [18]: 0.957
glycan array binding signal (z-score) [19]: -0.147
glycan array binding signal (z-score) [20]: -0.591
glycan array binding signal (z-score) [21]: -0.188
glycan array binding signal (z-score) [22]: 0.68
glycan array binding signal (z-score) [23]: -0.622
glycan array binding signal (z-score) [24]: -0.053
glycan array binding signal (z-score) [25]: 0.674
